From PubChem BioAssay (EPA / NIEHS)
The source made the active and inactive calls. The calls were made as follows: active = hit-call score of the fitted dose curve at least 0.9, where 1 is the maximum; inactive = score below 0.9.

Assay: CCTE_Mundy_HCI_Cortical_Synap_Neur_Matur_NeuriteSpotCountPerNeuriteLength: CCTE's Synaptogenesis and Neurite Maturation Assay in rat cortical cells for Neurite Spot Count per Neurite Length, Mundy Lab (AID 2284210)
Description: CCTE_Mundy_HCI_Cortical_Synap&Neurite_Matur is a multiplexed, cell-based-readout assay that uses rat primary cortical cells with measurements taken at 288.33 hours after chemical dosing in a microplate: 96-well plate.CCTE_Mundy_HCI_Cortical_Synap_Neur_Matur_NeuriteSpotCountPerNeuriteLength is one of eight components of the CCTE_Mundy_HCI_Cortical_Synap&Neurite_Matur assay. It measures synaptogenesis and neurite maturation related to number of neurite-associated synapses (synaptophysin puncta) per unit length of neurite using High Content Imaging of fluorescently labelled markers.[…] Using a type of morphology reporter, loss -of-signal activity can be used to understand developmental effects.
Cells are plated onto 96 well plates and allowed 2 hr for attachment to the substrate. At days in vitro (DIV) 5, Cytosine Arabinoside (AraC) is added to arrest glial cell growth. Chemicals are dosed and a media change is performed at DIV 7 of differentiation and is continued through DIV 12 when the experiment is terminated. Cells are fixed with […] and Hoechst Dye. Cells are stained using Millipore Mouse anti-MAP2MAB3418 (1:800) and Millipore Rabbit anti-Synaptophysinsc-1750 (1:250) primary antibodies and Alexa Fluor-488 goat anti-mouse and AlexaFluor-546 goat anti-rabbit secondary antibodies to label neuronal cell nuclei, synapses and neurites. A Cellomics ArrayScan VTi HCS Reader is used for automated image acquisition and analysis of neurite outgrowth.
For `S=C([S-])NCCNC(=S)[S-].[Mn+2]`, the outcome was “inactive”. With `CSC(=O)c1cccc2nnsc12` the outcome was “inactive”. In the case of `C#CCOC(=O)[C@@H](C)Oc1ccc(Oc2ncc(Cl)cc2F)cc1`, the outcome is reported as “inactive”. For `O=C(O)c1ccccc1`, the outcome was “inactive”. With `S=C(S)NCCNC(=S)S.[Mn+2].[S-]C([S-])=NCCN=C([S-])[S-].[Zn+2]` the outcome was “inactive”. In the case of `CCN(CC)C(=O)c1cccc(C)c1`, the outcome is reported as “inactive”. In the case of `CC(C)(c1ccc(O)cc1)c1ccc(O)cc1`, the outcome is reported as “inactive”. With `CC1(C)C(C=C(Cl)Cl)C1C(=O)OCc1cccc(Oc2ccccc2)c1` (stereo not given) the outcome was “inactive”. With `CCCN(CCC)C(=O)SCC` the outcome was “inactive”. With `Cc1nn(C)c(Oc2ccccc2)c1C=NOCc1ccc(C(=O)OC(C)(C)C)cc1` the AC50 was 3.39 nM (active).
